High-throughput results: PubChem, several laboratories
AI-2 QS mod: Vibrio harveyi AI-2 quorum sensing modulators, primary screen, JMH597 strain, luminescence/OD600 ratio; Vibrio harveyi JMH597 AI-2 luminescence/OD600 ratio, 9 h; active compounds read low; strain lacks LuxN and CqsS sensors; 0 = neutral-control median; activity change, % at 7.5 µM; 0.4% of 300,000 active; AID 2094, 2009; in the data active means activity change below about -75%, passing the limit was not always enough; inconclusive means no clear call, values can overlap the other calls;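 further: luminescence divided by OD600 gain over 9 h not by final OD600 alone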
ARNT-TACC3 inh: disruptors of ARNT/TACC3 protein interaction, primary screen, biochemical, AlphaScreen, single concentration; Transforming acidic coiled-coil-containing protein 3 (Homo sapiens), Q9Y6A5; inhibition, % at 9.99 µM; 0.66% of 390,000 active; AID 623870, 2012; AlphaScreen His-ARNT PAS-B/GST-TACC3 binding, luminescence; TACC3 fragment carries E629A point mutation;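 active means mean inhibition of replicates at least 50% and at least half of replicates each reaching 50%; inconclusive means half or more replicates reach 50% but mean below 50%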;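 further: 0% = complete ARNT plus TACC3 wells and 100% = ARNT alone without TACC3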
Bfl-1 A1 inh: caspase 3/7 activation in MEF A1-2A-BIM cells, primary screen, A1 inhibitor project, cell-based, luminescence, HTS | Caspase-Glo 3/7 luminescence, 3 h; percent of clofoctol response, vehicle zero | AID 2462, 2010 | 0.066% of 330,000 active | caspase activation, % (test concentration not listed);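 active means over half of replicate activation scores above 10%, or exactly half above 10 with the replicate mean above 10; inconclusive means replicate mean below 10 yet half the replicates above 10; inactive means over half of replicates below 10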
Mot1-301 SUMO: yeast Mot1-301 growth rescue at high temperature, primary screen, SUMOylation pathway inhibitor project, S. cerevisiae, ATP luminescence, 38.5C; S. cerevisiae Mot1-301 growth rescue; percent above DMSO median, 100 means doubled; growth rescue, % at 18.8 µM; 1% of 320,000 active; AID 2716, 2010;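 active means every valid replicate shows activation above 250% relative to neutral control wells; inactive means the rest, any valid replicate at or below 250%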;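 further: OY570 slx delta 5 strain wells were the positive control but not used for scaling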
aDG glyco up: activators of alpha-DG glycosylation, primary screen, uHTS, Pro5-aDG cells, AlphaScreen; activation, % at 10 µM; AID 624168, 2012; alpha-DG glycosylation AlphaScreen (IIH6); 0% Pro5, 100% B10-LARGE cell signal; 0.22% of 360,000 active;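 active means activation of at least 8% versus controls, or a plate z-score of at least 8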;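 further: Pro5 are CHO cells carrying HIG-tagged alpha-DG that lacks glycosylation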
JMH597 growth rt: Vibrio harveyi growth inhibition, confirmation, counter-screen for AI-2 quorum sensing project, JMH597 strain, OD600 absorbance; shares compounds with AI-2 QS mod; 9 h; lacks LuxN and CqsS sensors; growth inhibition, % at 7.5 µM; 1% of 750 active; AID 2726, 2010;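 active means every replicate shows growth inhibition above 50%; inconclusive means at least half, but not all, replicates pass that cutoff; inactive means fewer than half of replicates pass it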
BB721 lum counter: luminescence inhibition in constitutive-on V. harveyi, confirmation, counter-screen for LuxS inhibitor project, strain BB721, luminescence readout; shares compounds with AI-2 QS mod; Vibrio harveyi BB721 luminescence, 9 h; inhibition, % at 7.5 µM; 95% of 750 active; AID 2727, 2010;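 active means inhibition above about 80% in every replicate, not just on average, limit read from the data; inconclusive means at least half of replicates past the limit, but not all; inactive means fewer than half of replicates past the limit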
BB721 growth rt: growth inhibition of V. harveyi BB721, confirmation, cytotoxicity control for AI-2 quorum sensing inhibitors, strain BB721, absorbance OD600; AID 2728, 2010; growth inhibition, % at 7.5 µM; Vibrio harveyi BB721 growth, 9 h; shares compounds with AI-2 QS mod; 3% of 750 active;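 active means every replicate shows growth inhibition above 50%; inconclusive means at least half but not all replicates above 50% inhibition; inactive means under half of replicates above 50% inhibition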
AI-2 QS JMH597: Vibrio harveyi AI-2 signaling luminescence modulation – JMH597 strain, confirmation. shares compounds with AI-2 QS mod. Vibrio harveyi JMH597 AI-2 quorum sensing luminescence, 9 h; luxN and CqsS knockout, AI-2 only. inhibition, % at 7.5 µM. 97% of 750 active. AID 2736, 2010;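 active means every replicate shows more than 75% inhibition of signal versus neutral control wells; inconclusive means half to three quarters of replicates exceed 75% inhibition; inactive means fewer than half of replicates exceed 75% inhibition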
* marks the source's active call; other numbers are inactive results. Only some compounds are listed: those with a hit (about 1.8% of all), similar ones and a draw of the others.

Screening O=C(/C=C/c1c(Cl)cccc1Cl)NCc1ccco1 returned AI-2 QS mod 13.5, ARNT-TACC3 inh 4.1, Bfl-1 A1 inh 0.6, Mot1-301 SUMO -12.7 and aDG glyco up 0.1.
`Cc1cccc2sc(NC(=O)CN3C(=O)c4ccccc4C3=O)nc12` gave AI-2 QS mod -84.5*, ARNT-TACC3 inh 0.8, Bfl-1 A1 inh -0.2, Mot1-301 SUMO 89.4, aDG glyco up 0.2, JMH597 growth rt 3.6, BB721 lum counter 94.1*, BB721 growth rt -18.6 and AI-2 QS JMH597 96.5*.
Screening Cc1ccc(Oc2ccc(NC(=O)CSc3n[nH]c(N)n3)cc2)cc1 returned AI-2 QS mod -94.3*, ARNT-TACC3 inh 0.7, Bfl-1 A1 inh -0.7, Mot1-301 SUMO 65.3, aDG glyco up -0.2, JMH597 growth rt -2.9, BB721 lum counter 95.3*, BB721 growth rt -8.2 and AI-2 QS JMH597 98.1*.
`Cn1nc(C(F)(F)F)c2cc(NC(=O)OCc3ccc(F)cc3)sc21` gave AI-2 QS mod -92.8*, ARNT-TACC3 inh -1.2, Bfl-1 A1 inh -0.4, aDG glyco up 0.4, JMH597 growth rt 13.2, BB721 lum counter 98.7*, BB721 growth rt 39.9 and AI-2 QS JMH597 98.1*.
Screening Cc1noc(C)c1NC(=O)N(C)C[C@H]1OCCCC[C@@H](C)Oc2ccc(NC(=O)C3CCCCC3)cc2C(=O)N([C@H](C)CO)C[C@H]1C returned ARNT-TACC3 inh -8.4.
`Cc1ccc(/C=C/C(=O)NCCCn2ccnc2)cc1` gave AI-2 QS mod 10.2, ARNT-TACC3 inh -6.2, Bfl-1 A1 inh 0.9, Mot1-301 SUMO -1.8 and aDG glyco up -0.1.
`Cc1cccnc1NC(=S)Nc1ccc(Br)cc1Cl` gave AI-2 QS mod 4.1, ARNT-TACC3 inh 4.4, Bfl-1 A1 inh 2.3 and aDG glyco up -0.2.
For c1ccc(SCc2cc(-c3ccccc3)no2)cc1 the results were AI-2 QS mod -91.6*, ARNT-TACC3 inh -8.1, Bfl-1 A1 inh -2.3, Mot1-301 SUMO -15.8, aDG glyco up 0.5, JMH597 growth rt 14.2, BB721 lum counter 98.6*, BB721 growth rt -15.0 and AI-2 QS JMH597 98.9*.
Screening O=C(Nc1nc(-c2nc3ccccc3s2)cs1)C1CC1 returned AI-2 QS mod 2.8, ARNT-TACC3 inh -7.7, Bfl-1 A1 inh -2.5, Mot1-301 SUMO 16.2 and aDG glyco up 0.9.
`CC(C)c1ccc(NC(=O)CSc2nc3ncccc3[nH]2)cc1` gave AI-2 QS mod -82.7*, ARNT-TACC3 inh 2.3, Bfl-1 A1 inh 1.1, Mot1-301 SUMO 2.1, aDG glyco up 0.0, JMH597 growth rt 24.7, BB721 lum counter 92.8*, BB721 growth rt 17.9 and AI-2 QS JMH597 95.2*.
NS(=O)(=O)c1ccc(NC(=O)CN2CCc3ccccc32)cc1 was read as AI-2 QS mod 7.3, ARNT-TACC3 inh -7.3, Bfl-1 A1 inh 3.2, Mot1-301 SUMO 32.1 and aDG glyco up -0.3.
Screening COc1ccc(CCNC(=O)C2CCCN(S(=O)(=O)N3CCCCCC3)C2)cc1OC (stereo unspecified) returned AI-2 QS mod -7.3, ARNT-TACC3 inh -7.2, Bfl-1 A1 inh 0.2, Mot1-301 SUMO -7.7 and aDG glyco up 0.0.
`NS(=O)(=O)c1ccc(NC(=O)Cn2nc(C(=O)O)c3ccccc3c2=O)cc1` gave AI-2 QS mod 9.4, ARNT-TACC3 inh -4.1, Bfl-1 A1 inh 0.3, Mot1-301 SUMO 77.5 and aDG glyco up 0.0.
For Cc1cccc(CSc2nnc(-c3ccccn3)n2N)c1 the results were AI-2 QS mod -90.4*, ARNT-TACC3 inh 45.4*, Bfl-1 A1 inh -1.8, Mot1-301 SUMO 0.0, aDG glyco up 0.0, JMH597 growth rt -4.5, BB721 lum counter 91.7*, BB721 growth rt 3.1 and AI-2 QS JMH597 94.2*.
For O=C(CC(=O)Nc1ccccc1F)Nc1ccccc1F the results were AI-2 QS mod 6.8, ARNT-TACC3 inh -8.9, Bfl-1 A1 inh -0.5, Mot1-301 SUMO 16.1 and aDG glyco up -0.2.
`O=S(=O)(NCc1ccccc1)c1ccc(NC(=S)NCc2ccco2)cc1` gave AI-2 QS mod -97.4*, ARNT-TACC3 inh 3.7, Bfl-1 A1 inh 0.9, Mot1-301 SUMO -16.2, aDG glyco up 0.0, JMH597 growth rt 15.8, BB721 lum counter 99.7*, BB721 growth rt -59.8 and AI-2 QS JMH597 99.8*.
For c1ccc(OCc2cc(-c3ccccc3)no2)cc1 the results were AI-2 QS mod -96.3*, ARNT-TACC3 inh -4.9, Bfl-1 A1 inh 1.7, Mot1-301 SUMO 12.0, aDG glyco up 0.0, JMH597 growth rt 1.3, BB721 lum counter 99.5*, BB721 growth rt -0.5 and AI-2 QS JMH597 99.6*.
Screening Cc1noc(C)c1NC(=O)N[C@@H]1CC[C@@H](CC(=O)N2CCN(C)CC2)O[C@@H]1CO returned ARNT-TACC3 inh 0.4.
`COc1ccc(Nc2ccc(OC)cc2)cc1` gave AI-2 QS mod -12.5, Bfl-1 A1 inh -0.7, Mot1-301 SUMO -12.7 and aDG glyco up 0.1.
Screening COc1cc(/C=N\NC(=O)Cn2nnc3ccccc32)cc(OC)c1OC returned AI-2 QS mod -87.1*, Bfl-1 A1 inh -0.8, Mot1-301 SUMO -10.4, aDG glyco up -0.2, JMH597 growth rt -3.5, BB721 lum counter 92.7*, BB721 growth rt -34.1 and AI-2 QS JMH597 95.9*.
`O=C(CSc1ccccc1)Nc1ccc(S(=O)(=O)NCC2CCCO2)cc1` (stereo unspecified) gave AI-2 QS mod -96.9*, ARNT-TACC3 inh -10.4, Bfl-1 A1 inh 0.6, Mot1-301 SUMO -19.2, aDG glyco up 0.0, JMH597 growth rt 22.1, BB721 lum counter 99.7*, BB721 growth rt -44.8 and AI-2 QS JMH597 99.8*.
CCN(CC)S(=O)(=O)c1ccc(C(O)=C(C#N)c2nc3ccccc3n2C)cc1 was read as ARNT-TACC3 inh 7.2 and aDG glyco up -0.1.
